Laboratory results from PubChem BioAssay (NCATS).
Records with an inconclusive call do not appear. Values without a mark were called inactive. Calls come from the whole dose curve; as a rule, active = well fitted inhibition curve with a large enough effect; inconclusive = small, poorly fitted or top-dose-only effect; inactive = flat fitted curve, though single readings scatter.

target: Voltage-gated inwardly rectifying potassium channel KCNH2 (Homo sapiens) (UniProt Q12809); test: qHTS Assay for Small Molecule Inhibitors of the Human hERG Channel Activity (AID 588834); conditions: U2OS BacMam hERG, FluxOR thallium flux fluorescence; series mostly up to 46.1 µM; activity change, negative = inhibition: at the top concentration;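 note: top concentration of the series differs between compounds; lower thallium flux fluorescence means stronger hERG block; nearly all actives have a fitted effect of over 50% in size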
Summary of the method: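 In hERG-transduced U2OS cells, dye-loaded for 1 hr at room temperature in dark, test compounds incubated 10 min at 37 °C before thallium stimulation. AC50 values derived by Hill modelling of concentration-response.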
% is set by controls: 0 for no effect and ±100 for the full control effect.

Chain of Voltage-gated inwardly rectifying potassium channel KCNH2 (Homo sapiens) (Q12809 whole entry, looked up): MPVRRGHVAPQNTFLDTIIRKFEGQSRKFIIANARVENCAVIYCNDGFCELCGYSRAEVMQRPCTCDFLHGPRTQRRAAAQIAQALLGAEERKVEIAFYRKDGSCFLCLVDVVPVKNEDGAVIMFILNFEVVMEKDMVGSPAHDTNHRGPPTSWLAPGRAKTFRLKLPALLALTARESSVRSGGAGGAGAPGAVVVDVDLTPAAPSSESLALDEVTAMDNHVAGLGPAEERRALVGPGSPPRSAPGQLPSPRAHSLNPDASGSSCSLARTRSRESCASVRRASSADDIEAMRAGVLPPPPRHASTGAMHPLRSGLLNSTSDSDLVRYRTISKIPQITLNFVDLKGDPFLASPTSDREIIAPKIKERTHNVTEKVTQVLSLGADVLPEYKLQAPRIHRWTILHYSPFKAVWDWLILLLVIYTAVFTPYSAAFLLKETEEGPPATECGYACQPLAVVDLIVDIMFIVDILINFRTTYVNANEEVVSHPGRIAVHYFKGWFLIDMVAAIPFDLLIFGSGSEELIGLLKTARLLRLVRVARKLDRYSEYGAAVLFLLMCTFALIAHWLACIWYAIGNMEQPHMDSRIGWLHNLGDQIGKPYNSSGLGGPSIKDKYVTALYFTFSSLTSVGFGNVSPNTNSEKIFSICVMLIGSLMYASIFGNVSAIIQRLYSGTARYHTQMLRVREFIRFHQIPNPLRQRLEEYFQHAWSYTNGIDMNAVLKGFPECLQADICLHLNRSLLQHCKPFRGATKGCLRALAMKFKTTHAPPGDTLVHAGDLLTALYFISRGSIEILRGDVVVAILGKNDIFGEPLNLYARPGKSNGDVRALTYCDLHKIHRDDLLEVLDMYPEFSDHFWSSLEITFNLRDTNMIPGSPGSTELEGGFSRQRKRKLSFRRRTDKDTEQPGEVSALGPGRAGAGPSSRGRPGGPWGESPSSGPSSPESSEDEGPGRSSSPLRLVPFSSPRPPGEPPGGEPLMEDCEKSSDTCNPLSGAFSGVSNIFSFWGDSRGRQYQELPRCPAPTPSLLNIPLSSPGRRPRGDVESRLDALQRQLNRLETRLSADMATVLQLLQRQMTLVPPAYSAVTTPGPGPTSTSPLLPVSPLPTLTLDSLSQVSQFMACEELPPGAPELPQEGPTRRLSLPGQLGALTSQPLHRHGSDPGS

Row | SMILES | activity change, negative = inhibition [%]
1 | O=C(O)c1cc(=O)c2c(Cl)cc(Cl)cc2[nH]1 | -2.65
2 | CC[C@@H](C)[C@H]1O[C@]2(CC[C@@H]1C)C[C@@H]1C[C@@H](C/C=C(\C)[C@@H](O[C@H]3C[C@H](OC)[C@@H](O[C@H]4C[C@H](OC)[C@@H](O)[C@H](C)O4)[C@H](C)O3)[C@@H](C)/C=C/C=C3\CO[C@@H]4[C@H](O)C(C)=C[C@@H](C(=O)O1)[C@]34O)O2 | 154
3 | CN[C@H](CC(C)C)C(=O)N[C@H]1C(=O)N[C@@H](CC(N)=O)C(=O)N[C@H]2C(=O)N[C@H]3C(=O)N[C@H](C(=O)N[C@H](C(=O)O)c4cc(O)cc(O)c4-c4cc3ccc4O)[C@H](O)c3ccc(c(Cl)c3)Oc3cc2cc(c3O[C@@H]2O[C@H](CO)[C@@H](O)[C@H](O)[C@H]2O[C@H]2C[C@](C)(N)[C@H](O)[C@H](C)O2)Oc2ccc(cc2Cl)[C@H]1O | -7.26
4 | CCCCCCCCCCCCCCCCCCNC(=O)OCC(COP(=O)([O-])OCC[n+]1ccsc1)OC (configuration not stated) | 2.16
5 | O=Nc1ccc2oc(=O)ccc2c1 | 5.7
6 | O=C(O)CC1CCCc2ccccc2C1O (configuration not stated) | 9.22
7 | O=C1C(SCCO)=C(SCCO)C(=O)c2ccccc21 | 11.5
8 | N#C/C(=C\c1ccc(O)c(O)c1)C(=O)c1ccc(O)c(O)c1 | 24.3
9 | CCCn1c(=O)c2[nH]c(-c3ccc(OCC(=O)NCCN)cc3)nc2n(CCC)c1=O | 0.294
10 | O=C(O)[C@@H]1C[C@H](C(=O)O)N1 | 5.02
11 | CC(C)NC[C@H](O)COc1cccc2[nH]ccc12 | 1.16
12 | COc1ccc(-c2cc(=S)ss2)cc1 | -21.1
